For some of these results: Measured potencies and affinities stand elsewhere.
How the values were obtained:
Set-up in all cases: scale not given: direction of the effect not stated beside the values
[1] = molecular target: Protein translocase subunit SecA (Escherichia coli (strain K12)) (UniProt P10408); assay: Assay to Identify E. coli SecA ATPase Inhibitors; format: functional; conditions: 30 µM
[2] = molecular target: T1, Ubiquitin-activating enzyme e1, putative (Leishmania donovani (strain BPK282A1)) (UniProt E9BSI1); assay: Leishmania donovani Ubiquitin Activating Enzyme (LdE1); format: functional; conditions: 30 µM
T1 sequence (whole entry): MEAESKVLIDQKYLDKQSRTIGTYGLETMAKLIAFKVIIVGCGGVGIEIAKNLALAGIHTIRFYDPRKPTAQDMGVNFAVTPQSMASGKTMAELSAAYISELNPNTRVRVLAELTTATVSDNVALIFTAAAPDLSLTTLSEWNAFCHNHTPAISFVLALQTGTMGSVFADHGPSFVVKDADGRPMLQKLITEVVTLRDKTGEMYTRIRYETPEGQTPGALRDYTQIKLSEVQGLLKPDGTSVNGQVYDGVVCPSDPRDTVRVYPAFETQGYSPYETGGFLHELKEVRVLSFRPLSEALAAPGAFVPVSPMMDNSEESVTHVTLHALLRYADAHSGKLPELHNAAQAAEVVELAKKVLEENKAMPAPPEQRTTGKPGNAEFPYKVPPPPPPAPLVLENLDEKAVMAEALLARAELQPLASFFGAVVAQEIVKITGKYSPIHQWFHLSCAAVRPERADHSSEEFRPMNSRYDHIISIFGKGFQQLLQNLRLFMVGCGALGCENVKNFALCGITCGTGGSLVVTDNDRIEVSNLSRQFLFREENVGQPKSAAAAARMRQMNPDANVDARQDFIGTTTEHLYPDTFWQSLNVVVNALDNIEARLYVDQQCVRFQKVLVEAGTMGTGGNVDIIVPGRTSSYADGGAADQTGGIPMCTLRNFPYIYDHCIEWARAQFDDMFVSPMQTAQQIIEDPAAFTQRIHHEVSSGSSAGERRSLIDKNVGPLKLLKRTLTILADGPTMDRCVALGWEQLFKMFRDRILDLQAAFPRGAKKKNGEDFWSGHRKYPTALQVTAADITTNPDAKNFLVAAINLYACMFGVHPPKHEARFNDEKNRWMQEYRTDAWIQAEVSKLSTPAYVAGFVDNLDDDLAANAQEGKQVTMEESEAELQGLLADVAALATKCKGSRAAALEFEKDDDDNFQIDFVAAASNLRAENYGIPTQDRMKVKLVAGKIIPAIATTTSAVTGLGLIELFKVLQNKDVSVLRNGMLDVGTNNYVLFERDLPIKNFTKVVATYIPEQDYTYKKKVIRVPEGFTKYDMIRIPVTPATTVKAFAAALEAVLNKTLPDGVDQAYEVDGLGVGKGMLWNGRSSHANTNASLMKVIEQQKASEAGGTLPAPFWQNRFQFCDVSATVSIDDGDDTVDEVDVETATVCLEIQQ

[3] = molecular target: AMP-activated protein kinase, AMPK (Homo sapiens) (UniProt P54646+O43741+P54619+Q9UGJ0+Q9Y478+Q13131+Q9UGI9); assay: AMP-dependent Kinase enzyme assay. An in vitro enzyme assay that detects ADP turnover that is directly proportional to AMPK activity. This uses naive AMPK that is activated during the assay with MK-8722; format: functional; conditions: 30 µM
[4] = molecular target: Sialic acid-binding Ig-like lectin 9 (Homo sapiens) (UniProt Q9Y336); assay: Hs-Siglec9 ALPHAscreen SOP 20170721; conditions: 10 µM
Chain of Sialic acid-binding Ig-like lectin 9 (Homo sapiens) (Q9Y336 whole entry): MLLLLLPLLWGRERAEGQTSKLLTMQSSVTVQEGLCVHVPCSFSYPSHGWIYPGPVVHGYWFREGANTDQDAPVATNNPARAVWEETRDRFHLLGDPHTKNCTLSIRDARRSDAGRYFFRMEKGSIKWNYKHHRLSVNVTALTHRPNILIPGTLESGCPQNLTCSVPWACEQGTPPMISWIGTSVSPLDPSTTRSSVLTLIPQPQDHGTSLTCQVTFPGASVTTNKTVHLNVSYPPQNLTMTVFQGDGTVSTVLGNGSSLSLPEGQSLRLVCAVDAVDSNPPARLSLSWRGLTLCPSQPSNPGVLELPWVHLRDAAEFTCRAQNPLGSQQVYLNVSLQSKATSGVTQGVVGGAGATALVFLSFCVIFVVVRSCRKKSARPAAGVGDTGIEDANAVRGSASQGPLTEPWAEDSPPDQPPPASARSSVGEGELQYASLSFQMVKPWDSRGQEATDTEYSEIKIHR

[5] = tested on: Trypanosoma cruzi; assay: Trypanosoma cruzi phosphomannomutase and mannose-1-phosphate guanylyltransferase assay; format: functional; conditions: 10 µM
[6] = molecular target: T2, Arginase-2, mitochondrial (Homo sapiens) (UniProt P78540); assay: in vitro enzyme assay to detect the production of urea directly proportional to the activity of Arginase II; format: functional; conditions: 33.3 µM; further: in the data most compounds retested in dose-response had high values
T2 sequence (whole entry): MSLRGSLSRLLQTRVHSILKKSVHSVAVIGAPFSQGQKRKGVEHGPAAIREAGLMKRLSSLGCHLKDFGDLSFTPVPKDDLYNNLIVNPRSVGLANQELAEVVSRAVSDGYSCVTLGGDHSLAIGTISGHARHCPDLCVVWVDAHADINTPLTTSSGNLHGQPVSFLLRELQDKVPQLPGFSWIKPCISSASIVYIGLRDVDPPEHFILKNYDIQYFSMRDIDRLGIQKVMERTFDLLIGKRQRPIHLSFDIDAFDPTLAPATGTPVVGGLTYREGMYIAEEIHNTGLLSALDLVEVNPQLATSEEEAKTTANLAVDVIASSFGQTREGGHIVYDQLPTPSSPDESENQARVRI

[7] = molecular target: T3, Proteasome subunit beta (Trypanosoma cruzi) (UniProt O96673); assay: Trypanosoma cruzi proteasome chymotrypsin-like activity (TcProtChymo) assay.; further: in the data most compounds retested in dose-response had high values; format: functional; conditions: 9.37 µM
T3 sequence (whole entry): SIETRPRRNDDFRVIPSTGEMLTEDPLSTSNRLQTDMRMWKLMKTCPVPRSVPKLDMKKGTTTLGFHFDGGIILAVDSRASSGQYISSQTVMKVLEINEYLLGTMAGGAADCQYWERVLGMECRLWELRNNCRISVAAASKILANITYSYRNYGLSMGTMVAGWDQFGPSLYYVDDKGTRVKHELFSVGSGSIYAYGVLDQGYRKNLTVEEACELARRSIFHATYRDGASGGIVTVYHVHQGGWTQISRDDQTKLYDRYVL

[8] = species on record: Homo sapiens; assay: To identify inhibition of the IFN signalling (Jak-Stat) pathway via expression of an eGFP reporter gene under the control of an IFN-stimulated response element (ISRE) containing MxA promoter.; format: functional; conditions: 30 µM
[9] = molecular target: T4, Tyrosyl-tRNA synthetase, putative (Trypanosoma cruzi (strain CL Brener)) (UniProt Q4DSP6); assay: Trypanosoma cruzi tyrosyl tRNA synthetase (TcYRS) _High Tyrosine SOP; format: functional; conditions: 30 µM; further: in the data most compounds retested in dose-response had high values
T4 sequence (whole entry): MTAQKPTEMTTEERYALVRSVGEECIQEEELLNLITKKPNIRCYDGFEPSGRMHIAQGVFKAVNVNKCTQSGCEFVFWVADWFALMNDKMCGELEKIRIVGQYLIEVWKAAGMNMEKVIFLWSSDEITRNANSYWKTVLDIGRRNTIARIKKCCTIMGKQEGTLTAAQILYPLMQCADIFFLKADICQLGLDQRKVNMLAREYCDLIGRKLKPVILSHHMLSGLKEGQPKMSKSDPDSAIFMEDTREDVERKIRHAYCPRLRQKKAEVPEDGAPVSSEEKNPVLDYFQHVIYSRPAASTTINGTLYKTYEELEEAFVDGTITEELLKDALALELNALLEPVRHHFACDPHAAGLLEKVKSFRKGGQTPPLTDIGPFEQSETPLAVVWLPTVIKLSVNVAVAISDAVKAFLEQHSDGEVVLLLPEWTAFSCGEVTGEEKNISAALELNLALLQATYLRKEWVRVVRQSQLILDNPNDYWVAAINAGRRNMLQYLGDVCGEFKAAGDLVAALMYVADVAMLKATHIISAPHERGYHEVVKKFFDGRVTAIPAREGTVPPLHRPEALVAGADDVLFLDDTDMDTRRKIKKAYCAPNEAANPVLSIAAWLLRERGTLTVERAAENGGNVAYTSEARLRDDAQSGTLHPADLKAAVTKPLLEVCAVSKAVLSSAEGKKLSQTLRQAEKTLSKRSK

[10] = molecular target: T4, Tyrosyl-tRNA synthetase, putative (Trypanosoma cruzi (strain CL Brener)); assay: Trypanosoma cruzi tyrosyl tRNA synthetase (TcYRS) SOP; format: functional; conditions: 30 µM
[11] = molecular target: Chromo domain-containing protein 1 (Saccharomyces cerevisiae (strain ATCC 204508 / S288c) (Baker's yeast)) (UniProt P32657); assay: ScCHD-1 Enzyme Inhibition Assay; format: functional; conditions: 30 µM; further: in the data most compounds retested in dose-response had high values
Chain of Chromo domain-containing protein 1 (Saccharomyces cerevisiae (strain ATCC 204508 / S288c) (Baker's yeast)) (P32657 whole entry, the tested form may be a part): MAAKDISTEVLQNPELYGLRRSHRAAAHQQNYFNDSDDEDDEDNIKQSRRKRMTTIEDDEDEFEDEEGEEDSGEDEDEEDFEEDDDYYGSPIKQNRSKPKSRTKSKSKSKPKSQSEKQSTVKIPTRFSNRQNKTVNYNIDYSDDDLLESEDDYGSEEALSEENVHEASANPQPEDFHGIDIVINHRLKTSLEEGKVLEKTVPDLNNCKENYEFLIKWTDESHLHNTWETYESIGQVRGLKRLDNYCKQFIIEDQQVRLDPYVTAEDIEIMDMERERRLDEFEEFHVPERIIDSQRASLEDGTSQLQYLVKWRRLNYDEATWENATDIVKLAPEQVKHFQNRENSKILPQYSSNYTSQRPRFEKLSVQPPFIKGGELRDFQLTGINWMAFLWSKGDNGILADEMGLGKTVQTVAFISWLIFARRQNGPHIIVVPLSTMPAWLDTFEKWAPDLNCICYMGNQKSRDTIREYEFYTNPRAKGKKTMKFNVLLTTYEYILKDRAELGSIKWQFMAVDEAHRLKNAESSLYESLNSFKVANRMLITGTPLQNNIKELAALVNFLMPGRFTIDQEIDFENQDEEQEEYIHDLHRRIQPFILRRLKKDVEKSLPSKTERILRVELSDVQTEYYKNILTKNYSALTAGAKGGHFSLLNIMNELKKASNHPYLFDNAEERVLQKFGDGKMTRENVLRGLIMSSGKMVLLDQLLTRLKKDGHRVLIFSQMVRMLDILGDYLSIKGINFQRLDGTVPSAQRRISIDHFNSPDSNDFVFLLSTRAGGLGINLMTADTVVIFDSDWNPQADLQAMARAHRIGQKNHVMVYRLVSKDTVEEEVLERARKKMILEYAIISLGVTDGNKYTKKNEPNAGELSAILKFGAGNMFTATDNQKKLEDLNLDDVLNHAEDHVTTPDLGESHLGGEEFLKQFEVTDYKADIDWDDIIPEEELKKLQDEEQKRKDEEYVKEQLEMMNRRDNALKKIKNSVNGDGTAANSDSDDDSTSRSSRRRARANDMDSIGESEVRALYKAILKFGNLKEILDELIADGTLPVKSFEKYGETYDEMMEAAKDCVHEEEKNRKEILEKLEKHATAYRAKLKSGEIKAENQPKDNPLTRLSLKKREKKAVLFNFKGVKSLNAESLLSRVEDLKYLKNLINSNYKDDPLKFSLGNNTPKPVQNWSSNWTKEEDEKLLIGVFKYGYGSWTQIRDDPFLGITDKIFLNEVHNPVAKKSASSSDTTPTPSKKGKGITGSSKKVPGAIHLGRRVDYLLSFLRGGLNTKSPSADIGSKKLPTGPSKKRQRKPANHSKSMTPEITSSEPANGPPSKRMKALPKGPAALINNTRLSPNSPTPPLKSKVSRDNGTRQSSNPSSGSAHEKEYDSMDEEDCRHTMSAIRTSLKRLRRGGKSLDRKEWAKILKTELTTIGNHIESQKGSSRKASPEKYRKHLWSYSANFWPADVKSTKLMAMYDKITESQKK

Chain of Protein translocase subunit SecA (Escherichia coli (strain K12)) (P10408 whole entry): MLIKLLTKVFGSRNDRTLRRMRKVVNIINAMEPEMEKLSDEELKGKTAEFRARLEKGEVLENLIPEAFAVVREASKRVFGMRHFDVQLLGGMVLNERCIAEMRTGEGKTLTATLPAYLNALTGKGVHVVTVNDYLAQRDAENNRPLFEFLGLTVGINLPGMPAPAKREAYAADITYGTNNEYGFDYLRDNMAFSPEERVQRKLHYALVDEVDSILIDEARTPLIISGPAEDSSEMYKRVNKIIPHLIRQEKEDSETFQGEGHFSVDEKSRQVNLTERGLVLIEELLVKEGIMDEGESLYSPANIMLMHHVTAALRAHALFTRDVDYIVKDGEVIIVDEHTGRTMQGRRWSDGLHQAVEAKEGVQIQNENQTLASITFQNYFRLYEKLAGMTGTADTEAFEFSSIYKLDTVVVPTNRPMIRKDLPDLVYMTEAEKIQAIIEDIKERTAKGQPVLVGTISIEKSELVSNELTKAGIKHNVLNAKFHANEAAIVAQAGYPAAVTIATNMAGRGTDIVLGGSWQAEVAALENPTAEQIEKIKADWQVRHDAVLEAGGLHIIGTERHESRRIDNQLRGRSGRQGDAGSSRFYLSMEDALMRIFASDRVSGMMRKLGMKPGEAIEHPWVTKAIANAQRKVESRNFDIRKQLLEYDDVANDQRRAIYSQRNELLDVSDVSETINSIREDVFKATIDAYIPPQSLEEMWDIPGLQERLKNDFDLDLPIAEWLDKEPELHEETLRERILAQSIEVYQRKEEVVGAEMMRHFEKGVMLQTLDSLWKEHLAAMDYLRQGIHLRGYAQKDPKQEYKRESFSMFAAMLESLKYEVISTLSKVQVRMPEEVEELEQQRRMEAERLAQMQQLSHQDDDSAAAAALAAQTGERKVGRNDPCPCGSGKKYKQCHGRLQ

Row | Compound | Percent Effect [1] [%] | Percent Effect [2] [%] | Percent Effect [3] [%] | Percent Effect [4] [%] | Percent Effect [5] [%] | Percent Effect [6] [%] | Percent Effect [7] [%] | Percent Effect [8] [%] | Percent Effect [9] [%] | Percent Effect [10] [%] | Percent Effect [11] [%]
1 | Cc1cccnc1NCCNC(=O)[C@H]1CNC[C@@H](C(=O)N2CCCC2)C1 | -3.94 | 2.74 | -3.43 | 8.93 | 2.38 | 0 | 10.5 | -27.6 | 5.21 | 13.6 | -4.52
2 | O=C(COc1cccc(Br)c1)N1CCN(c2nccs2)CC1 | -4.01 | 18.7 | 3.31 | 10.4 | 4.58 | 47.4 | 19.4 | 26.2 | 3.83 | 16.1 | 84.6
3 | Cc1oc(C(=O)O)cc1S(=O)(=O)Nc1c(F)cccc1-n1cccn1 | -5.09 | 0 | -0.737 | 4.46 | 7.5 | 0 | 11 | 7.88 | 2.73 | 6.17 | -3.81
4 | O=C(CN1CCCCC1Cn1cncn1)NCCC1=CCCCC1 (stereo not given) | -9.27 | 7.59 | -1.31 | 4.8 | -2.55 | -0.76 | -4.5 | 30.9 | 2.46 | -3.8 | -6.11
5 | c1csc(-c2nc(CN3CCCC3Cn3cncn3)co2)c1 (stereo not given) | -2.28 | -5.48 | -7.9 | 1.3 | 6.86 | -3.18 | 5.68 | -9.88 | 2.15 | 5 | -3.71
6 | O=C(CCNC(=O)C1CCCC1)NCc1ccccc1Cn1cncn1 | -3.71 | 31.6 | 0.311 | -9.83 | -1.96 | -2.52 | 7.87 | 1.98 | 6.4 | 18.5 | 0.0492
7 | CC(C)c1ncncc1C(=O)N1CCCN(Cc2cccs2)CC1 | -1.81 | 16.2 | -2.92 | -2.71 | 8.08 | -6.47 | 6.46 | 5.27 | 6.93 | 18.3 | -5.18
8 | O=C(CCc1ccccc1)N1CCC(N2CCNC2=O)CC1 | -4.14 | 7.79 | 3.48 | -3.35 | -4.6 | 1.47 | 6.06 | 15.5 | 3.81 | 14.1 | -13.9
9 | Cc1cnn(CC2CN(c3ncnc4ccccc34)CCO2)c1 (stereo not given) | -1.94 | -7.59 | 1.23 | 9.68 | 8.03 | -1.14 | 1.39 | 37.6 | 1.48 | 1.27 | -3.24
10 | CN1CCN(C(=O)Cc2cccc(F)c2)Cc2cccnc21 | -3.84 | 2.6 | -0.44 | 1.15 | 8.55 | -9.65 | -0.499 | 6.92 | 2.15 | 3.7 | -6.06
11 | Cn1cc2c(n1)C(CNC(=O)Cc1ccsc1)OCC2 (stereo not given) | -4.65 | 7.79 | -2.5 | -0.415 | 4.83 | -7.1 | 2.26 | 7.06 | 2.12 | 3.85 | -6.29
12 | Cc1cc(C[S+]([O-])CC(=O)NCC(C)C)no1 (stereo not given) | -4.4 | 18.2 | 6.46 | -1.61 | -2.06 | -2.49 | 0.676 | -13.6 | 7.77 | 12.2 | -5.33
13 | Cc1cccc(OCCC(=O)NCC(C)(C)C(N)=O)c1 | -3.42 | 10.5 | 1.54 | 16.5 | 1.13 | 2.68 | 8.19 | -23.5 | 4.41 | -41.5 | -10.8
14 | Cc1cnn(CCNCc2nc(-c3ccccc3Cl)no2)c1 | -4.16 | 10.5 | 0.118 | -5.56 | 9.77 | -4.98 | 16.5 | 12.2 | 5.39 | 17.1 | -13.7
15 | Cc1nc(COC[C@@H]2CC[C@H]3[C@H](CCN3S(C)(=O)=O)O2)cs1 | 1.19 | 8.11 | -0.571 | -10.8 | -6.94 | 7.96 | 23.4 | 8.05 | 6.49 | 10.3 | 0.52
16 | Cc1cnn(CC2CN(CCc3ccncc3)CCO2)c1 (stereo not given) | -4.16 | 5.48 | 0.214 | -1.34 | -0.783 | 3.18 | 4.08 | -14.5 | 3.23 | 5 | -0.563
17 | CCOC(=O)C1CCN(Cc2csc(C(C)(C)C)n2)CC1 | 1.04 | 0 | 2.22 | 11 | -3.12 | 9.89 | -5.98 | 4.26 | 4.43 | -3.8 | -1.95
18 | O=c1nc(CNc2ccccc2)[nH]n1Cc1ccccc1 | -3.5 | 7.89 | 10.7 | 0.216 | -4.58 | -1.18 | 19.5 | 3.25 | 9.57 | 13 | -4.75
19 | CN1CCOC(CNCc2cccc(OCC(F)(F)F)c2)C1 (stereo not given) | -3.56 | 5.06 | -19.3 | 12.1 | -1.79 | 0.38 | -6.31 | 0.0497 | 4.43 | 1.27 | -2.57
20 | COc1c(CNCc2ccc(CN(C)C)cc2)c(C)nn1C | 3.12 | -1.27 | 3.93 | 0.303 | 3.79 | 4.95 | 9.26 | -11.7 | -3.12 | 2.53 | -2.72
